Results on 8 compounds are retold here after PubChem BioAssay.

Molecules are shown by their SMILES. Activity calls are given as the source filed them.

A short description of assay [1]: E. coli DRC41 culture turbidity changes, primary screen, E. coli filamentation inducer project, strain DRC41, OD650, 48 h (AID 1152).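 Further: E. coli MC1000 strain DRC41 lacking acrAB efflux pump and sulA.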 The following applies: E. coli DRC41 (acrAB sulA), higher = more signal, called active from +8 up or from −8 down.
Assay [2] is described as follows: small-molecule binders of probe aLefty1, primary screen, biochemical, small-molecule microarray, 635/667 nm fluorescence (AID 1153).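 Further: score merges spot fluorescence with signal-to-noise ratio from the scanned slide images.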 The following applies: higher = more signal.
Assay [3] can be described thus: PSAC antagonists in infected red cells, primary screen, cell-based, P. falciparum Indochina, OD700, 1 h (AID 1154). The note with it: P. falciparum Indochina infected RBC osmotic lysis, higher = more signal, called active from +8 up or from −8 down.
Assay [4] is described as follows: PSAC antagonists in infected red cells, primary screen, cell-based, P. falciparum Indochina, OD700, 2 h (AID 1155).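 Further: lysis reports solute entry through the parasite surface anion channel PSAC; channel blockers reduce lysis of infected cells.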 The following applies: P. falciparum Indochina infected erythrocytes, osmotic lysis OD700; higher = more signal, called active from +8 up or from −8 down.
Assay [5] in a line: osmotic lysis modulators in infected erythrocytes, primary screen, PSAC antagonist project, cell-based, P. falciparum Indochina, OD700, 3 h (AID 1156). The following applies: higher = more signal, called active from +8 up or from −8 down.
Assay [6] in a line: PSAC antagonists in infected red cells, primary screen, cell-based, P. falciparum Indochina, OD700, 18 h (AID 1157). The following applies: P. falciparum Indochina infected erythrocytes, osmotic lysis OD700, 18 h; higher = more signal, called active from +8 up or from −8 down.
Assay [7] can be described thus: modulators of S6 phosphorylation in cells, primary screen, cell-based, A549, cytoblot, luminescence, serum-stimulated (AID 1158).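 Further: serum-stimulated A549 lung adenocarcinoma cells; signal is phosphorylated S6 detected by cytoblot immunostaining with HRP secondary.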 The note with it: A549 phospho-S6 cytoblot, 5 h, higher = more signal.
Assay [8] concerns the target NADPH oxidase 2 (Homo sapiens) (UniProt P04839). Put plainly: NOX2-dependent H2O2 signal modulators, primary screen, NOX inhibitor project, cell-based, HEK293-NOX2, PMA-stimulated, Amplex Red fluorescence (AID 1159). Further: test concentration not given here. The note with it: 45 min, higher = more signal, called active from +8 up or from −8 down.
The target of assay [9] is NADPH oxidase 4 (Homo sapiens) (UniProt Q9NPH5). The experiment in a line: NOX4-dependent H2O2 signal modulators, primary screen, NOX inhibitor project, cell-based, HEK293-NOX4, tetracycline-induced, Amplex Red fluorescence (AID 1160). The following applies: 45 min, higher = more signal, called active from +8 up or from −8 down.
Sequence of NADPH oxidase 4 (Homo sapiens) (Q9NPH5 whole entry, looked up): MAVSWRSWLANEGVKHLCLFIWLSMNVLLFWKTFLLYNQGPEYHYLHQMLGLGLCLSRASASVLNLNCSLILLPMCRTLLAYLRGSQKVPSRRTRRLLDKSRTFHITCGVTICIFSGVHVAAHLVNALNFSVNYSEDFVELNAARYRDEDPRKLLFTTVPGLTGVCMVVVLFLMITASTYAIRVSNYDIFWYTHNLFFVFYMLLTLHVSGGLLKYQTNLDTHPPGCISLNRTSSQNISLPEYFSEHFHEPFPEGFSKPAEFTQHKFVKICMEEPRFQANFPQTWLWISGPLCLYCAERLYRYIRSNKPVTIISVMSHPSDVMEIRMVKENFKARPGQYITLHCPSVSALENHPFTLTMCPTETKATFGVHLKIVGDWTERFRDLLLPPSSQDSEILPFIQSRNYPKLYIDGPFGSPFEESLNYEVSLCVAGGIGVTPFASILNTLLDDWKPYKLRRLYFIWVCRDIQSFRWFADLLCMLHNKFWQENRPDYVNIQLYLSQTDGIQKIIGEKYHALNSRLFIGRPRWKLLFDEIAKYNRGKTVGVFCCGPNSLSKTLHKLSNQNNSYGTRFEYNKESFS
Assay [10] concerns the target NADPH oxidase 5 (Homo sapiens) (UniProt Q96PH1). Put plainly: NOX5-dependent H2O2 signal modulators, primary screen, NOX inhibitor project, cell-based, HEK293-NOX5, Amplex Red fluorescence (AID 1161). The following applies: HEK293-NOX5, ionomycin, 45 min, higher = more signal.
Assay [11] can be described thus: A549 cell viability effects, profiling panel, calcein-AM fluorescence, 48 h, basal (AID 1162). Further: test concentration not given here. The following applies: higher = more signal.
Assay [12] is described as follows: adipocyte viability effects, profiling panel, cell-based, 3T3-L1 adipocytes, calcein-AM fluorescence, 48 h, basal (AID 1163). Further: test concentration not given here. The note with it: 3T3-L1 adipocytes viability, higher = more signal.
A short description of assay [13]: HepG2 cell viability effects, profiling panel, calcein-AM fluorescence, 48 h, basal (AID 1164). Further: test concentration not given here. The note with it: higher = more signal.
Assay [14] can be described thus: MM1S cell viability effects, profiling panel, calcein-AM fluorescence, 48 h, basal (AID 1165).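 Further: viability of MM1S multiple myeloma cells under basal unstimulated conditions; test concentration not given here.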 The note with it: higher = more signal.
A short description of assay [15]: basal RPMI8226 viability, no added stimulus, profiling panel, cell-based, calcein-AM fluorescence, 48 h, PK04 Diversity Set (AID 1166).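 Further: cells grown under basal conditions without added stimulus; test concentration not given here.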 The note with it: RPMI8226 myeloma viability, higher = more signal.
Assay [16] can be described thus: basal HepG2 mitochondrial membrane potential changes, profiling panel, cell-based, JC-1 fluorescence, 24 h, 100 nL compound (AID 1167). Further: test concentration not given here. The following applies: higher = more signal.
Assay [17] can be described thus: basal 3T3-L1 adipocyte mitochondrial potential changes, profiling panel, cell-based, JC-1 fluorescence, 3T3-L1 adipocytes, 24 h, 100 nL compound (AID 1168). Further: test concentration not given here. The following applies: JC-1 mitochondrial fluorescence, higher = more signal, called active from +8 up or from −8 down.
Assay [18] can be described thus: basal RPMI8226 mitochondrial membrane potential changes, profiling panel, cell-based, JC-1 fluorescence, 24 h, 100 nL compound (AID 1169). Further: test concentration not given here. The note with it: RPMI8226 myeloma, JC-1 mitochondrial potential fluorescence, higher = more signal.
Assay [19] in a line: basal MM1S mitochondrial membrane potential changes, profiling panel, cell-based, JC-1 fluorescence, 24 h, 100 nL compound (AID 1170). Further: test concentration not given here. The following applies: higher = more signal.
The nature of assay [20]: A549 lung cancer cell viability effects, profiling panel, resazurin fluorescence, 24 h, PK04 Diversity Set (AID 1171). Further: test concentration not given here. The following applies: higher = more signal, called active from +8 up or from −8 down. A general note: Alamar Blue is a resazurin reagent that responds to reducing activity.

Sequence of NADPH oxidase 5 (Homo sapiens) (Q96PH1 whole entry, looked up): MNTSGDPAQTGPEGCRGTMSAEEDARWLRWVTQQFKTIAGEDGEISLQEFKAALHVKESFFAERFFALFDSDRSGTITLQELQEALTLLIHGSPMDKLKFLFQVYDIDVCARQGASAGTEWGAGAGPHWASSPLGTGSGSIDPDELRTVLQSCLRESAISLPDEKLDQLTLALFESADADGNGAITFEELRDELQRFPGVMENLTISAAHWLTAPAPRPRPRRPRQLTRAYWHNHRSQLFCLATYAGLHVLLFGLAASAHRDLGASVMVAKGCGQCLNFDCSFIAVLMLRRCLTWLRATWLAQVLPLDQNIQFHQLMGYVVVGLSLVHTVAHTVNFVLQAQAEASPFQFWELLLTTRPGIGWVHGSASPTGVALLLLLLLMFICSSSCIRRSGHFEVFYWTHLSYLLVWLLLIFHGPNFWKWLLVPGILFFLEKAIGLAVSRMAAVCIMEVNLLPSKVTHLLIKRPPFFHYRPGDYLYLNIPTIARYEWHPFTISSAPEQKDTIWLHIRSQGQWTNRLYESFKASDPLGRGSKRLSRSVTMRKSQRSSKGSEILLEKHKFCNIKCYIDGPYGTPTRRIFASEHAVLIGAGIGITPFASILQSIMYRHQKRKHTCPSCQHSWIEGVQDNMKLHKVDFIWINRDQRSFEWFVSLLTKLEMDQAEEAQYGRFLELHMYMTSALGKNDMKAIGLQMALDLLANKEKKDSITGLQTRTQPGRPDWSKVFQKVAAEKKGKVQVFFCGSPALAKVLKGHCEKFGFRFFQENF
Sequence of NADPH oxidase 2 (Homo sapiens) (P04839 whole entry, looked up): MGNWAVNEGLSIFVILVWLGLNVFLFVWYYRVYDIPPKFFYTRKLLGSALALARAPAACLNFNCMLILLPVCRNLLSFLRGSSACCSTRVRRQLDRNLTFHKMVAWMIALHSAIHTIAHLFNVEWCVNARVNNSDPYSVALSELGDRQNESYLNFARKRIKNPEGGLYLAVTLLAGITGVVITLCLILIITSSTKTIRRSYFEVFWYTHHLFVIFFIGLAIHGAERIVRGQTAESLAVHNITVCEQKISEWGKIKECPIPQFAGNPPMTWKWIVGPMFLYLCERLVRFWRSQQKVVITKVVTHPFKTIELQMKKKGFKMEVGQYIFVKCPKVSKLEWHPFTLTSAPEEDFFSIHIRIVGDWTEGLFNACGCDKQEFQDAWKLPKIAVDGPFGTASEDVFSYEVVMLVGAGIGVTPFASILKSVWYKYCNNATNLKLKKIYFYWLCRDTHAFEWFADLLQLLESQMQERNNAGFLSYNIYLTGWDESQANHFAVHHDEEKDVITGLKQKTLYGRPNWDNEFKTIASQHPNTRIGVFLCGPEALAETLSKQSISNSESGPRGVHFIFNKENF

Consider `COCCOC(=O)N1C(=O)[C@@]2(c3cc(C#CCNC(N)=O)ccc31)[C@H](C(N)=O)[C@H]1C(=O)O[C@H](c3ccccc3)[C@H](c3ccccc3)N1[C@@H]2c1ccc(OCCO)cc1`, for which the z-score was -0.618 (inactive) in assay [1]; 6.81 (inactive) in [3]; 1.02 (inactive) in assay [4]; -0.0934 (inactive) in assay [5]; 0.237 (inactive) in assay [6]; -0.575 in assay [7]. Moreover, the z-score is 1.8 (inactive) in [8]; 1.04 (inactive) in assay [9]; 0.0625 in assay [10]; -0.304 in assay [11]; -0.867 in assay [12]; -0.392 in [13]. Moreover, the z-score in assay [14] is -0.905; in [15] it was 0.66; in assay [16], -2.81; in assay [17], 0.441 (inactive); in [18] it was -0.634; in assay [19], -0.602. Further, the z-score in [20] is 0.452 (inactive). In [2], this compound had a composite z-score of -0.41.
For the compound `CCOC(=O)C[C@H]1[C@H](OC(=O)c2ccc(C(=O)c3ccccc3)cc2)[C@@H](NC(=O)C2CCCCC2)c2cc(OCCCO)ccc2N1C(=O)Cc1ccc(OC)cc1`, the z-score in assay [1] is 0.522 (inactive); in assay [3] it was 2.32 (inactive); in [4], 0.744 (inactive); in assay [5], 0.0357 (inactive); in [6], -0.206 (inactive); in [7], 0.0093. For the same compound, the z-score is -1.38 (inactive) in [8]; 0.626 (inactive) in assay [9]; 1.74 in assay [10]; 0.273 in assay [11]; 0.628 in assay [12]; 0.918 in assay [13]. Also, the z-score in [14] is -0.4; in assay [15], -0.631; in [16] it was 1.06; in assay [17] it was -0.76 (inactive); in assay [18], 0.368; in assay [19], -0.812. In addition, the z-score in [20] is -0.0859 (inactive). In assay [2], this compound returned a composite z-score of 0.271.
In the case of `CCCC=C(CCC)[C@@H](NS(=O)(=O)c1cccc2cccnc12)c1ccc(C(=O)OC)cc1`, the z-score in [1] was -1.2 (inactive); in [3] it was -0.643 (inactive); in assay [4] it was -0.299 (inactive); in assay [5], -0.722 (inactive); in assay [6], -1.19 (inactive); in [7], 0.393. For the same compound, the z-score is 0.0603 (inactive) in [8]; 0.212 (inactive) in [9]; 2 in [10]; -1.76 in assay [11]; -0.0806 in assay [12]; -1.38 in assay [13]. Further, the z-score in assay [14] is 0.131; in assay [15] it was -0.0956; in assay [16] it was -1.52; in assay [17], -0.553 (inactive); in assay [18], 0.907; in assay [19], -1.13. The z-score in assay [20] is 0.174 (inactive). Moreover, the composite z-score in assay [2] stood at 0.968.
On to `O=C1C[C@@](C(=O)O)(c2ccc([N+](=O)[O-])cc2)[C@@H](c2ccc(CO)cc2)N1CC12CC3CC(CC(C3)C1)C2`, for which the z-score is -0.146 (inactive) in assay [1]; 6.47 (inactive) in assay [3]; 0.964 (inactive) in assay [4]; 2.67 (inactive) in assay [5]; 0.279 (inactive) in [6]; 0.469 in assay [7]. For the same compound, the z-score was -0.545 (inactive) in assay [8]; -2.72 (inactive) in assay [9]; -1.01 in assay [10]; 0.0051 in assay [11]; 0.0068 in assay [12]; 0.313 in assay [13]. The z-score is -1.49 in assay [14]; -2.4 in assay [15]; 0.609 in assay [16]; 0.473 (inactive) in assay [17]; -0.15 in assay [18]; -0.811 in [19]. Moreover, the z-score in assay [20] is 0.689 (inactive). This compound gave a composite z-score in [2] of 0.0041.
For the compound `COCCCNC(=O)[C@@]1(Cc2ccccc2I)c2ccccc2C(=O)N(Cc2ccccc2Cl)[C@H]1c1ccc(CO)cc1`, the z-score in assay [1] is 0.437 (inactive); in assay [3] it was 5.51 (inactive); in assay [4] it was 0.303 (inactive); in [5], 0.65 (inactive); in [6], 0.13 (inactive); in assay [7], 0.984. The z-score in assay [8] was 0.374 (inactive); in [9], -0.881 (inactive); in assay [10] it was -2.14; in assay [11] it was -0.119; in [12], 0.39; in assay [13], 0.9. The z-score was -0.36 in [14]; -0.503 in assay [15]; 1.29 in [16]; 0.781 (inactive) in assay [17]; -0.778 in assay [18]; 0.148 in [19]. Also, the z-score in assay [20] is 2.16 (inactive). Also, the composite z-score in assay [2] was -0.0346.
As to `COc1ccccc1CN1C(=O)c2ccccc2[C@@]2(Cc3ccccc3N(C3CC3)C2=O)[C@@H]1c1ccc(CO)cc1`, the z-score is -0.685 (inactive) in assay [1]; 0.162 (inactive) in assay [3]; -0.0183 (inactive) in [4]; -0.108 (inactive) in assay [5]; 0.23 (inactive) in [6]; -0.243 in assay [7]. The z-score was -0.161 (inactive) in [8]; 0.394 (inactive) in [9]; 1.04 in assay [10]; 0.0264 in assay [11]; 0.358 in [12]; 0.43 in [13]. Further, the z-score in assay [14] was -1.6; in assay [15], -0.96; in assay [16], -0.774; in assay [17] it was -0.607 (inactive); in [18], 0.213; in assay [19], 0.361. The z-score in assay [20] was 0.375 (inactive). In [2], this compound returned a composite z-score of -0.235.
`C=CCC(OC(C)=O)[C@@H]1[C@@H](N(Cc2cccc3ccccc23)C(=O)Cc2ccc(F)cc2)c2cc(OCCCO)ccc2N1C(=O)Cc1ccc(OC)cc1` (stereo not given in full): the z-score is 1.44 (inactive) in assay [1]; 0.922 (inactive) in [3]; -0.262 (inactive) in assay [4]; -0.0628 (inactive) in assay [5]; -0.545 (inactive) in assay [6]; 1.36 in [7]. Besides, the z-score was -0.973 (inactive) in assay [8]; 0.113 (inactive) in assay [9]; 0.743 in assay [10]; 1.34 in assay [11]; 1.88 in assay [12]; 0.99 in assay [13]. In addition, the z-score in assay [14] was 0.827; in [15] it was 0.762; in [16], 2.26; in assay [17], 0.527 (inactive); in assay [18], 0.183; in assay [19], -0.0319. Moreover, the z-score in assay [20] is 0.641 (inactive). In [2], this compound showed a composite z-score of 0.0789.
As for `O=C(N1CCOCC1)[C@@]1(CCS(=O)(=O)c2ccccc2)COC(c2ccc(OCCCO)cc2)=N1`, the z-score in assay [1] is 1.04 (inactive); in [3], 23.8 (active); in assay [4] it was 9.6 (active); in assay [5] it was 1.75 (inactive); in [6], 1.3 (inactive); in assay [7], -0.713. Moreover, the z-score was -1.79 (inactive) in assay [8]; 0.44 (inactive) in assay [9]; -0.597 in assay [10]; 0.437 in [11]; -1.09 in assay [12]; -0.0333 in [13]. Besides, the z-score is 0.205 in [14]; 0.108 in assay [15]; -0.33 in assay [16]; -0.4 (inactive) in assay [17]; 0.238 in assay [18]; -0.659 in [19]. Moreover, in assay [20], the z-score was 0.201 (inactive). The compound also showed a composite z-score in assay [2] of -0.356.
